Measured values as given in PubChem BioAssay (EPA / NIEHS).
Results filed as inconclusive are left out. Activity calls are given as the source filed them. How the source made its calls, unless noted: active means hit-call score of the fitted dose curve at least 0.9, where 1 is the maximum; inconclusive means response in the unintended direction; inactive means score below 0.9.

Tests used:
[1] = IUF_NPC1_cytotoxicity_72hr: Cytotoxicity Assessment at 72 hours in the Leibniz Research Institute for Environmental Medicine (IUF) Neural Progenitor Cell Proliferation Assay (NPC1) (AID 2284332);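 further: rising LDH signal means more cytotoxicity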
Outline: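 Readout is fluorescence from LDH-dependent resazurin conversion, sampled from culture medium after compound contact lasting 72 h. Each well holds one 0.25-0.35 mm human progenitor sphere kept at 37C, 5% CO2 with EGF and FGF.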

[2] = CCTE_Mundy_HCI_iCellGluta_NOG_NeuronCount: CCTE's Neurite Outgrowth Assay in iCellGluta cells for Neuron Count, Mundy Lab (AID 2284340);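 further: cells fixed about 48 h after compound addition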
Outline: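 Neuron count read by automated high-content imaging of Hoechst 33342 and betaIII-tubulin/Alexa Fluor-488 labelling in human iPSC glutamatergic neurons. Activity fitted relative to DMSO.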

[3] = CCTE_Mundy_HCI_iCellGluta_NOG_NeuriteCount: CCTE's Neurite Outgrowth Assay in iCellGluta cells for Neurite Count, Mundy Lab (AID 2284342);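 further: chemical exposure about 48 hours starting 2 hours after plating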
SERPINA7 (gene 6906) = assay: CCTE_GLTED_hTBG: CCTE's human Thyroxine-binding Globulin (TBG) Inhibition Assay, Great Lakes Toxicology and Ecology Division (GLTED) Lab (AID 2284343);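 further: active chemicals lower fluorescence versus DMSO baseline by displacing probe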
Outline: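 Steps: combine TBG with chemical; incubate 2 hours so that disruptors release ANSA; record fluorescence (380 ex, 475 em). Loss of signal was fitted against DMSO controls.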

[4] = TAMU_PeakParms_SingleDonor1434_Asystole: Texas A&M University (TAMU) 1.5-hr Human Induced Pluripotent Stem Cell (iPSC)-derived Cardiomyocytes Calcium (Ca+2) Flux Assay for Cardiotoxicity: Asystole (quiescence of beating) (AID 2284328)
Outline: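 Average Ca2+-flux peak frequency (beats/s) was recorded in single-donor iPSC-derived cardiomyocytes after 90 min exposure (0.2–100 uM final, 0.5% DMSO). Asystole POD set as EC95 against DMSO, no preprocessing.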

[5] = CCTE_Deisenroth_H295R-HTRF_384WELL_ESTRADIOL: CCTE's H295R-HTRF Assay Evaluation of Estradiol Concentration, Deisenroth Lab (AID 2284361; active means hit-call score of the fitted dose curve at least 0.9, where 1 is the maximum; inactive means score below 0.9); details: actives raise or lower the signal
Outline: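 Estradiol secreted into medium by H295R adrenocortical cells, quantified by HTRF after 48 h dosing over a nine-point 0.001 - 100 uM final range; gain or loss versus DMSO. Parallel ATP-luminescence viability readout; n=5 experiments.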

[6] = CCTE_Deisenroth_H295R-HTRF_384WELL_TESTOSTERONE: CCTE's H295R-HTRF Assay Evaluation of Testosterone Concentration, Deisenroth Lab (AID 2284373; active means hit-call score of the fitted dose curve at least 0.9, where 1 is the maximum; inactive means score below 0.9); details: actives raise or lower the signal
Outline: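 H295R cells were acclimated 24 h, then exposed 48 h to nine concentrations (0.001–100 uM final) in technical triplicate, n=5. Testosterone in conditioned medium was measured by HTRF (em 620/665 nm). Fitting was bidirectional versus DMSO; CellTiter-Glo viability ran on the same plates.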

[7] = CCTE_Deisenroth_H295R-HTRF_384WELL_CTOX: Cytotoxicity Assessment in CCTE's H295R-HTRF Assay, Deisenroth Lab (AID 2284380)
Outline: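 Luminescent ATP viability readout (CellTiter-Glo 2.0), multiplexed on plates used for hormone sampling, after 48 h chemical exposure. Human H295R cells; final concentrations 0.001–100 uM in nine steps, technical triplicates, five experiments; DMSO baseline.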

[8] = VALA_TUBHUV_Antagonist_TubuleLength: VALA Sciences human Umbilical Vein Endothelial Tubule Formation (TUBHUV) Antagonism Assay (AID 2284325)
Outline: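 Tubule length was imaged via CD31 immunofluorescence after a further 3-day compound exposure in 10 ng/ml VEGF, following 3-day pre-culture of HUVEC with HDF at 1:3. Vehicle 0.1% DMSO; suramin (100 uM) inhibition control.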

[9] = VALA_MIGHUV1_ScratchOnly_WoundArea: VALA Sciences human Umbilical Vein Endothelial Cell Migration (MIGHUV) Assay, Area of Scratch Wound Inhibited Recovery (AID 2284336)
Outline: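 Wound area remaining after 24 h recovery imaged by Hoechst nuclear fluorescence in scratched HUVEC cultures, chemicals added within 30 min of scratching across a 6-point series. Gain of signal fitted against 0.1% DMSO; cytochalasin D positive control.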

[10] = VALA_TUBHUV_Agonist_TubuleLength: VALA Sciences human Umbilical Vein Endothelial Tubule Formation (TUBHUV) Agonism Assay (AID 2284337)
Outline: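 Tubule length quantified by CD31 immunofluorescence imaging after fixation. HUVEC-HDF co-cultures (1:3) pre-grown 3 days with 10 ng/ml VEGF, then dosed 3 days in VEGF medium; 0.1 % DMSO vehicle baseline.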

[11] = VALA_TUBIPS_Agonist_CellCount: Viability Assessment in the VALA Sciences human iPS-derived Endothelial Tubule Formation (TUBIPS) Agonism Assay (AID 2284338)
[12] = system: Brachyury (BRA) Protein Expression, Deisenroth Lab, TBXT (gene 6862); assay: CCTE_Deisenroth_DEVTOX-GLR_legacy_Bra: (Legacy) CCTE's DevTox GLR-Endo Assay Evaluation of Brachyury (BRA) Protein Expression, Deisenroth Lab (AID 2284329; active means hit-call score of the fitted dose curve at least 0.9, where 1 is the maximum; inactive means score below 0.9)
Outline: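 Percent Bra-positive cells, scored by high-content imaging against a threshold of 5x BMAD over the undifferentiated control median, with the 0.2% DMSO median subtracted. RUES2-GLR cultures were dosed twice at 24 h intervals across a 48 h differentiation, at 1 nM–200 uM in ten steps, with n=4 replicates.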

[13] = CCTE_Deisenroth_DEVTOX-GLR_legacy_CellCount: (Legacy) Viability Assessment in CCTE's DevTox GLR-Endo Assay, Deisenroth Lab (AID 2284331; active means hit-call score of the fitted dose curve at least 0.9, where 1 is the maximum; inactive means score below 0.9); details: actives raise or lower the signal
Outline: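 Nuclei count by fluorescence high-content imaging (5 fields/well) after 48 h differentiation of RUES2-GLR cells. Two exposures, 24 h apart; 1 nM - 200 uM series; n=4. Bidirectional fit vs DMSO.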

[14] = system: SRY-box transcription factor 17 (SOX17) Protein Expression, Deisenroth Lab, SOX17 (gene 64321); assay: CCTE_Deisenroth_DEVTOX-GLR_legacy_Sox17: (Legacy) CCTE's DevTox GLR-Endo Assay Evaluation of SRY-box transcription factor 17 (SOX17) Protein Expression, Deisenroth Lab (AID 2284341; active means hit-call score of the fitted dose curve at least 0.9, where 1 is the maximum; inactive means score below 0.9); details: actives raise or lower the signal
Outline: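 RUES2-GLR human pluripotent cells, seeded 24 h, then differentiated 48 h in defined media with two chemical exposures 24 h apart (1 nM - 200 uM, 10 points). Sox17+ fraction from high-content fluorescence imaging; bidirectional fit versus 0.2% DMSO.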

[15] = system: SRY-box transcription factor 2 (SOX2) Protein Expression, Deisenroth Lab, SOX2 (gene 6657); assay: CCTE_Deisenroth_DEVTOX-GLR_legacy_Sox2: (Legacy) CCTE's DevTox GLR-Endo Assay Evaluation of SRY-box transcription factor 2 (SOX2) Protein Expression, Deisenroth Lab (AID 2284346; active means hit-call score of the fitted dose curve at least 0.9, where 1 is the maximum; inactive means score below 0.9)
Outline: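 Percent Sox2-positive cells was scored by high-content imaging of 5 fields per well. Positivity cutoff was 5x BMAD over the directed endoderm control, and the DMSO median was subtracted. Cells were RUES2-GLR, dosed twice at 24-h intervals over 48 h of differentiation (1 nM-200 uM).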

[16] = system: SRY-box transcription factor 17 (SOX17) Protein Expression, Deisenroth Lab, SOX17 (gene 64321); assay: CCTE_Deisenroth_DEVTOX-GLR_Endo_SOX17: CCTE's DevTox GLR-Endo Assay Evaluation of SRY-box transcription factor 17 (SOX17) Protein Expression, Deisenroth Lab (AID 2284413; active means hit-call score of the fitted dose curve at least 0.9, where 1 is the maximum; inactive means score below 0.9)
Outline: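 RUES2-GLR human pluripotent cells were seeded 24 h, then differentiated toward endoderm for 48 h with two chemical exposures 24 h apart (10-point series, 1 nM - 200 uM). Nuclei-stained fixed cells were imaged; endpoint is percent change in SOX17+ cells versus 0.2% DMSO.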

[17] = system: Brachyury (BRA) Protein Expression, TBXT (gene 6862); assay: CCTE_Deisenroth_DEVTOX-GLR_Endo_BRA: CCTE's DevTox GLR-Endo Assay Evaluation of Brachyury (BRA) Protein Expression, Deisenroth Lab (AID 2284417; active means hit-call score of the fitted dose curve at least 0.9, where 1 is the maximum; inactive means score below 0.9)
Outline: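 RUES2-GLR human pluripotent cells, seeded 24 h, then differentiated 48 h in defined media with two chemical exposures 24 h apart (10-point series, 1 nM - 200 uM). Fixed, nuclear-stained, imaged; endpoint is percent BRA+ cells minus 0.2% DMSO control.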

[18] = CCTE_Deisenroth_DEVTOX-GLR_Endo_CellCount: Viability Assessment in CCTE's DevTox GLR-Endo Assay, Deisenroth Lab (AID 2284420; active means hit-call score of the fitted dose curve at least 0.9, where 1 is the maximum; inactive means score below 0.9)
Outline: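 Human pluripotent RUES2-GLR line; 24 h pre-seed; 48 h endoderm-directed differentiation; 2 doses, q24h; 10 conc., 1 nM - 200 uM; fix + nuclear dye; 5 fields/well imaged; readout = nuclei count, % change vs 0.2% DMSO; n=4.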

[19] = VALA_TUBIPS_Antagonist_CellCount: Viability Assessment in the VALA Sciences human iPS-derived Endothelial Tubule Formation (TUBIPS) Antagonism Assay (AID 2284335)
Procedure: VALA_TUBIPS_Agonist is a cell-based, multiplexed assay that uses human iPS-derived endothelial cells (iPSC). Measurements were taken 72 hours after chemical dosing in a 96-well plate.VALA_TUBIPS_Antagonist_CellCount is the one of two assay components measured from the VALA_TUBIPS_Antagonist assay. It is designed to make measurements of viability, a form of viability reporter, as detected with fluorescence intensity signals by HCS Fluorescent Imaging technology. Data from the assay component VALA_TUBIPS_Antagonist_CellCount was analyzed at the endpoint, VALA_TUBIPS_Antagonist_CellCount, in the positive analysis fitting direction relative to DMSO as the negative control and baseline of activity. Using a type of viability reporter, loss-of-signal activity can be used to understand viability. To generalize the intended target to other relatable targets, this assay endpoint is annotated to the cell cycle intended target family, where the subfamily is cell count.
This HUVEC-HDF assay was designed to detect chemical suppression of tubulogenesis, i.e. antagonism. To measure tubulogenesis antagonism, HUVEC cells were co-cultured with HDF cells at a 1:3 ratio for 3-days in 10 ng/ml VEGF (i.e., favorable conditions with growth factors), then changed to assay medium containing 10 ng/ml VEGF and ToxCast compounds for an additional 3-day period. […]

**Q.** With COP(=S)(OC)Oc1nc(Cl)c(Cl)cc1Cl as the compound, how does the outcome [1] read?
**A.** inactive

**Q.** And the AC50 [2]?
**A.** 23.1 µM (active)

**Q.** What about the AC50 [3] of the same compound?
**A.** 27.8 µM (active)

**Q.** What does the source list for COP(N)(=O)SC (stereo not given)?
**A.** outcome [1]: inactive; outcome [2]: inactive; outcome [3]: inactive

**Q.** With CCOC(=O)CC(SP(=S)(OC)OC)C(=O)OCC (stereo not given) as the compound, how does the outcome [1] read?
**A.** inactive

**Q.** And the outcome [2]?
**A.** inactive

**Q.** And the outcome [3]?
**A.** inactive

**Q.** What does the source list for C=CCC1=C(C)[C@@H](OC(=O)[C@@H]2[C@@H](C=C(C)C)C2(C)C)CC1=O?
**A.** outcome [2]: inactive; outcome [3]: inactive

**Q.** With C#CCOS(=O)OC1CCCCC1Oc1ccc(C(C)(C)C)cc1 (stereo not given) as the compound, how does the AC50 (SERPINA7 (gene 6906)) read?
**A.** 25.2 µM (active)

**Q.** What does the source list for COC(=O)N(OC)c1ccccc1COc1ccn(-c2ccc(Cl)cc2)n1?
**A.** outcome [1]: inactive; AC50 [2]: 12.7 µM (active); AC50 [3]: 3.35 µM (active)

**Q.** Which outcome [4] does the source give for CCCCC(CC)COC(=O)c1ccccc1C(=O)OCC(CC)CCCC (stereo not given) here?
**A.** inactive

**Q.** What about the outcome [1] of the same compound?
**A.** inactive

**Q.** What about the AC50 [2] of the same compound?
**A.** 18.8 µM (active)

**Q.** And the AC50 [3]?
**A.** 30.4 µM (active)

**Q.** And the outcome [5]?
**A.** inactive

**Q.** And the outcome [6]?
**A.** inactive

**Q.** What about the outcome [7] of the same compound?
**A.** inactive

**Q.** With CCCN(CCC)c1c([N+](=O)[O-])cc(S(N)(=O)=O)cc1[N+](=O)[O-] as the compound, how does the AC50 (SERPINA7 (gene 6906)) read?
**A.** 5.43 µM (active)

**Q.** What does the source list for N#Cc1nn(-c2c(Cl)cc(C(F)(F)F)cc2Cl)c(N)c1S(=O)C(F)(F)F (stereo not given)?
**A.** outcome [8]: inactive; outcome [1]: inactive; outcome [9]: inactive; outcome [10]: inactive; outcome [11]: inactive; outcome [2]: inactive; outcome [3]: inactive; AC50 (SERPINA7 (gene 6906)): 24.6 µM (active)

**Q.** With COC(=O)c1ccccc1C(=O)OC as the compound, how does the outcome [12] read?
**A.** inactive

**Q.** And the outcome [13]?
**A.** inactive

**Q.** And the outcome [14]?
**A.** inactive

**Q.** And the outcome [15]?
**A.** inactive

**Q.** And the outcome [16]?
**A.** inactive

**Q.** And the outcome [17]?
**A.** inactive

**Q.** What about the outcome [18] of the same compound?
**A.** inactive

**Q.** Which results are given for CC(C)(C)c1ccc(CSc2cnn(C(C)(C)C)c(=O)c2Cl)cc1?
**A.** outcome [8]: inactive; outcome [1]: inactive; outcome [19]: inactive; AC50 [10]: 7.59 µM (active); AC50 [11]: 50 µM (active); AC50 [2]: 6.79 µM (active); AC50 [3]: 0.374 µM (active)
